# Measured values: the supplement of paper PMC8728848
# The sample as a whole holds a higher share of the strongest signals than the screen did.
# What was measured:
# Experiment in all cases: glycan array binding signal (z-score within array); higher = stronger binding
# Conditions in all cases: glycan notation: IUPAC condensed, linker removed
# [1] = target: Fuc(a1-2)Gal(b1-3)GlcNAc(b1-2)Man(a1-3)[Fuc(a1-2)Gal(b1-3)GlcNAc(b1-2)Man(a1-6)]Man(b1-4)GlcNAc(b1-4)[Fuc(a1-6)]GlcNAc
# Outline: (§1)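 Glycan array data were curated from 3228 arrays in the Consortium for Functional Glycomics database and kept only where the protein sequence was available. Glycan names were converted to IUPAC-condensed notation, and columns mapping to the same glycan were averaged. The binding signal is a within-array Z-score, averaged across arrays of the same protein sequence at different concentrations or buffers and across linkers. Negative Z-scores can be read as non-binding.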
# [2] = target: Fuc(a1-2)Gal(b1-4)GlcNAc(b1-3)Gal(b1-4)GlcNAc(b1-2)Man(a1-3)[Fuc(a1-2)Gal(b1-4)GlcNAc(b1-3)Gal(b1-4)GlcNAc(b1-2)Man(a1-6)]Man(b1-4)GlcNAc(b1-4)GlcNAc
# Outline: as §1
# [3] = target: Fuc(a1-2)[Gal(a1-3)]Gal(b1-3)GlcNAc(b1-6)GalNAc
# Outline: as §1
# [4] = target: Fuc(a1-2)[Gal(a1-3)]Gal(b1-4)GlcNAc(b1-6)GalNAc
# Outline: as §1
# [5] = target: Fuc(a1-2)[GalNAc(a1-3)]Gal(b1-4)GlcNAc(b1-2)Man
# Outline: as §1
# [6] = target: Fuc(a1-2)[GalNAc(a1-3)]Gal(b1-4)GlcNAc(b1-6)GalNAc
# Outline: as §1
# [7] = target: Fuc(a1-2)[GalNAc(b1-3)]Gal
# Outline: as §1
# [8] = target: Gal(a1-3)Gal
# Outline: as §1
# [9] = target: Gal(a1-3)Gal(b1-4)GlcNAc(b1-6)GalNAc
# Outline: as §1
# [10] = target: Gal(a1-3)Gal(b1-4)[Fuc(a1-3)]GlcNAc(b1-2)Man(a1-3)[Gal(a1-3)Gal(b1-4)[Fuc(a1-3)]GlcNAc(b1-2)Man(a1-6)]Man(b1-4)GlcNAc(b1-4)GlcNAc
# Outline: as §1
# [11] = target: Gal(a1-3)GalNAc
# Outline: as §1
# [12] = target: Gal(a1-3)[Gal(a1-4)]Gal(b1-4)GlcNAc
# Outline: as §1
# [13] = target: Gal(a1-4)Gal(b1-4)Glc
# Outline: as §1
# [14] = target: Gal(b1-3)GlcNAc(b1-2)Man(a1-3)[Gal(b1-3)GlcNAc(b1-2)Man(a1-6)]Man(b1-4)GlcNAc(b1-4)[Fuc(a1-6)]GlcNAc
# Outline: as §1
# [15] = target: Gal(b1-3)GlcNAc(b1-6)Gal(b1-4)GlcNAc
# Outline: as §1
# [16] = target: Gal(b1-3)GlcNAc(b1-6)GalNAc
# Outline: as §1
# [17] = target: Gal(b1-3)[Fuc(a1-4)]GlcNAc(b1-3)Gal(b1-3)[Fuc(a1-4)]GlcNAc
# Outline: as §1
# [18] = target: Gal(b1-3)[Neu5Ac(a2-6)]GlcNAc(b1-4)Gal(b1-4)Glc
# Outline: as §1
# [19] = target: Gal(b1-4)GlcNAc(b1-2)Man(a1-3)[Gal(b1-4)GlcNAc(b1-2)Man(a1-6)][Gal(b1-4)GlcNAc(b1-4)]Man(b1-4)GlcNAc(b1-4)[Fuc(a1-6)]GlcNAc
# Outline: as §1
# [20] = target: Gal(b1-4)GlcNAc(b1-3)Gal(b1-4)GlcNAc(b1-2)[Gal(b1-4)GlcNAc(b1-3)Gal(b1-4)GlcNAc(b1-6)]Man(a1-6)[Gal(b1-4)GlcNAc(b1-3)Gal(b1-4)GlcNAc(b1-2)Man(a1-3)]Man(b1-4)GlcNAc(b1-4)[Fuc(a1-6)]GlcNAc
# Outline: as §1
# [21] = target: Gal(b1-4)GlcNAc(b1-3)Gal(b1-4)GlcNAc(b1-3)Gal(b1-4)GlcNAc(b1-2)[Gal(b1-4)GlcNAc(b1-3)Gal(b1-4)GlcNAc(b1-3)Gal(b1-4)GlcNAc(b1-6)]Man(a1-6)[Gal(b1-4)GlcNAc(b1-3)Gal(b1-4)GlcNAc(b1-3)Gal(b1-4)GlcNAc(b1-2)Man(a1-3)]Man(b1-4)GlcNAc(b1-4)[Fuc(a1-6)]GlcNAc
# Outline: as §1
# [22] = target: Gal(b1-4)GlcNAc(b1-3)Gal(b1-4)GlcNAc(b1-3)Gal(b1-4)GlcNAc(b1-3)Gal(b1-4)GlcNAc(b1-2)[Gal(b1-4)GlcNAc(b1-3)Gal(b1-4)GlcNAc(b1-3)Gal(b1-4)GlcNAc(b1-3)Gal(b1-4)GlcNAc(b1-6)]Man(a1-6)[Gal(b1-4)GlcNAc(b1-3)Gal(b1-4)GlcNAc(b1-3)Gal(b1-4)GlcNAc(b1-3)Gal(b1-4)GlcNAc(b1-2)Man(a1-3)]Man(b1-4)GlcNAc(b1-4)[Fuc(a1-6)]GlcNAc
# Outline: as §1
# [23] = target: Gal(b1-4)GlcNAc(b1-3)Gal(b1-4)GlcNAc(b1-3)Gal(b1-4)GlcNAc(b1-3)Gal(b1-4)GlcNAc(b1-3)Gal(b1-4)GlcNAc(b1-3)Gal(b1-4)GlcNAc(b1-2)Man(a1-3)[Gal(b1-4)GlcNAc(b1-3)Gal(b1-4)GlcNAc(b1-3)Gal(b1-4)GlcNAc(b1-3)Gal(b1-4)GlcNAc(b1-3)Gal(b1-4)GlcNAc(b1-3)Gal(b1-4)GlcNAc(b1-2)Man(a1-6)]Man(b1-4)GlcNAc(b1-4)GlcNAc
# Outline: as §1
# [24] = target: Gal(b1-4)GlcNAc(b1-6)[Gal(b1-4)GlcNAc(b1-3)]GalNAc
# Outline: as §1
# [25] = target: Gal3S(b1-3)GalNAc
# Outline: as §1
# [26] = target: Gal3S(b1-4)[Fuc(a1-3)]GlcNAc6S
# Outline: as §1
# [27] = target: GalNAc(b1-3)Gal
# Outline: as §1
binder,measurement,setting,value
DC-ASGPR L+GEE (Homo sapiens) (protein) MTRTYENFQYLENKVKVQGFKNGPLPLQSLLQRLRSGPCHLLLSLGLGLLLLVIICVVGFQNSKFQRDLVTLRTDFSNFTSNTVAEIQALTSQGSSLEETIASLKAEVEGFKQERQAGVSELQEHTTQKAHLGHCPHCPSVCVPVHSEMLLRVQQLVQDLKKLTCQVATLNNNGEEASTEGTCCPVNWVEHQDSCYWFSHSGMSWAEAEKYCQLKNAHLVVINSREEQNFVQKYLGSAYTWMGLSDPEGAWKWVDGTDYATGFQNWKPGQPDDWQGHGLGGGEDCAHFHPDGRWNDDVCQRPYHWVCEAGLGQTSQESH,glycan array binding signal (z-score),[1],-0.314
same,glycan array binding signal (z-score),[2],0.538
same,glycan array binding signal (z-score),[3],2.67
same,glycan array binding signal (z-score),[4],-0.492
same,glycan array binding signal (z-score),[5],0.54
same,glycan array binding signal (z-score),[6],3.41
same,glycan array binding signal (z-score),[7],3.61
same,glycan array binding signal (z-score),[8],0.243
same,glycan array binding signal (z-score),[9],3.21
same,glycan array binding signal (z-score),[10],0.091
same,glycan array binding signal (z-score),[11],-0.254
same,glycan array binding signal (z-score),[12],-0.371
same,glycan array binding signal (z-score),[13],-0.702
same,glycan array binding signal (z-score),[14],-0.527
same,glycan array binding signal (z-score),[15],-0.073
same,glycan array binding signal (z-score),[16],3.3
same,glycan array binding signal (z-score),[17],-0.093
same,glycan array binding signal (z-score),[18],-0.382
same,glycan array binding signal (z-score),[19],-0.406
same,glycan array binding signal (z-score),[20],-0.323
same,glycan array binding signal (z-score),[21],0.024
same,glycan array binding signal (z-score),[22],2.52
same,glycan array binding signal (z-score),[23],0.991
same,glycan array binding signal (z-score),[24],-0.432
same,glycan array binding signal (z-score),[25],0.442
same,glycan array binding signal (z-score),[26],0.135
same,glycan array binding signal (z-score),[27],3.04
